Screening results (PubChem BioAssay)
Only some compounds are listed: those with a hit (about 2.9% of all), similar ones and a draw of the others.
ZTA DNA inh = ZTA (EBV) inhibition in EBNA-1 counter-screen | P03206 | ZTA-DNA binding, fluorescence polarization | inhibition, % at 11 µM | actives 0.15% (n = 320,000); in the data active means inhibition above about 33%
Target sequence (P03206 whole entry, looked up): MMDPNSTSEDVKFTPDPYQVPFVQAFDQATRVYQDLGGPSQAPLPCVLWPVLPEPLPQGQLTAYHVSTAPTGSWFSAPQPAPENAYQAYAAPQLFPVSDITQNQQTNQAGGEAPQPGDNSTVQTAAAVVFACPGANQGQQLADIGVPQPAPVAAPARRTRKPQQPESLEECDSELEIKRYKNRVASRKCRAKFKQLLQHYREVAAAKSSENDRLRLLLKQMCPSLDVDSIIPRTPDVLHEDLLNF
EBNA-1 inh = blocks EBNA-1 binding to DNA. EBNA-1 DNA binding, fluorescence polarization. inhibition, % at 14.8 µM. actives 0.34% (n = 300,000); in the data active means inhibition above about 28%
rCAG binder = molecules binding r(CAG) RNA repeats. inhibition, % at 3 µM. actives 1.3% (n = 370,000). r(CAG) RNA repeat, TO-PRO-1 dye displacement fluorescence;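 active means inhibition above the plate cutoff, the mean of all test compounds on that plate plus 3 SD, cut at about 35% in these data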;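 further: 0% = DMSO alone and 100% = 100 µM mitoxantrone as full dye displacement; higher means more dye released from RNA so lower well fluorescence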
PAFAH1B2 inh = blocks human PAF acetylhydrolase 1b catalytic subunit 2. inhibition, % at 3.39 µM. recombinant PAFAH1B2, FP-rhodamine activity probe, fluorescence polarization. P68402. actives 1.2% (n = 340,000);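 active means inhibition above the mean of all tested compounds plus 3 SD, cut at about 24% in these data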;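 further: 0% = enzyme with DMSO and 100% = wells lacking PAFAH1B2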
Target sequence (P68402 whole entry, looked up): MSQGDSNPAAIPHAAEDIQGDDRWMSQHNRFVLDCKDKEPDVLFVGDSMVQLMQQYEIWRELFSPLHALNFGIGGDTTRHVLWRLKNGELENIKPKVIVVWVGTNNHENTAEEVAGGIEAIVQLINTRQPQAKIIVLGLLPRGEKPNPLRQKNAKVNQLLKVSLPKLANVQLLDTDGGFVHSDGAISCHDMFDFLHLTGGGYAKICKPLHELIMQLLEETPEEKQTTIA
PAFAH2 inh = PAFAH2 (human) inhibition | Q99487 | recombinant PAFAH2, FP-rhodamine activity probe, fluorescence polarization | inhibition, % at 3.39 µM | actives 0.99% (n = 340,000) | AID 492956;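 active means inhibition above the mean over all tested compounds plus 3 SD, cut at about 30% in these data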;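 further: inhibitors block probe labeling of enzyme so polarization drops; 0% = enzyme with DMSO and 100% = wells lacking PAFAH2 protein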
PAFAH1B3 inh = inhibitors of human PAFAH1B3; Q15102; actives 0.28% (n = 340,000); recombinant PAFAH1B3, FP-rhodamine probe, fluorescence polarization; inhibition, % at 3.39 µM;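 active means inhibition above the screen-wide average of all tested compounds plus 3 SD, cut at about 25% in these data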;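 further: 0% = enzyme with DMSO only and 100% = wells lacking PAFAH1B3 protein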
Target sequence (Q15102 whole entry, looked up): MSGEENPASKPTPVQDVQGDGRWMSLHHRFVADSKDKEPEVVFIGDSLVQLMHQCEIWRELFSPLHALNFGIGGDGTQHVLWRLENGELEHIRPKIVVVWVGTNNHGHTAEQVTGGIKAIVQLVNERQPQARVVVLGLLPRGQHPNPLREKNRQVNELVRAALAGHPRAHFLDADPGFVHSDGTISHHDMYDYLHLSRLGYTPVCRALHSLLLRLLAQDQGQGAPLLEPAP
rCAG bind conf = r(CAG) RNA repeat binding, confirmation; shares compounds with rCAG binder; TO-PRO-1 dye displacement fluorescence; inhibition, % at 3 µM; actives 70% (n = 4,300); AID 652065;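 active means inhibition above a per-plate cutoff, the mean inhibition of sample wells plus 3 SD, cut at about 35% in these data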;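 further: loss of TO-PRO-1 fluorescence as compound displaces dye from 1x1 AA loop RNA; 0% = DMSO only wells and 100% = 100 µM mitoxantrone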
DNA CAG counter = disrupts DNA CAG TO-PRO-1 complex, flagging rCAG hits; d(CAG) DNA oligo TO-PRO-1 dye displacement, fluorescence; shares compounds with rCAG binder; AID 652068; actives 94% (n = 4,300); inhibition, % at 3 µM;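 active means inhibition above its plate's cutoff, the mean test-well inhibition plus 3 SD, cut at about 4.8% in these data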;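 further: 0% = DNA dye mix with DMSO and 100% = 100 µM mitoxantrone; hits displace the dye from DNA and so lower well fluorescence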
DNA CAG DR = disrupts DNA CAG TO-PRO-1 complex in dose response; shares compounds with rCAG binder; DNA CAG/GTC duplex TO-PRO-1 dye displacement fluorescence; IC50, µM; actives 20% (n = 250); in the data active means IC50 below about 10 µM
Starred values were filed as active, the others as inactive; . = no result shown.

SMILES	ZTA DNA inh	EBNA-1 inh	rCAG binder	PAFAH1B2 inh	PAFAH2 inh	PAFAH1B3 inh	rCAG bind conf	DNA CAG counter	others
CCCc1cc(=O)[nH]c(SCC(=O)Nc2ccc(C)c(S(=O)(=O)N3CCCCC3)c2)n1	13.6	.	42.0*	19.8	-3.1	2.6	36.5*	10.2*
Cc1ccccc1CNC(=O)CN1CCCc2ccccc21	.	.	1.4	.	.	.	.	.
C[C@H]1COc2cc(F)ccc2S(=O)(=O)N1C	.	.	1.2	.	.	.	.	.
CC(=O)NS(=O)(=O)c1ccc(NC(=O)c2cccc(S(=O)(=O)N3CCc4ccccc43)c2)cc1	0.1	5.5	41.8*	3.2	8.2	7.9	40.4*	13.0*
COc1ccc(C=Nn2c(-c3ccc(F)cc3)n[nH]c2=S)c(OC)c1OC	.	.	25.0	.	.	.	.	.
Cc1nc(S/C(=C/c2ccc(-c3cc(Cl)ccc3C)o2)C(=O)O)n[nH]1	6.9	8.7	50.8*	12.9	27.5	25.3	80.6*	43.9*
COc1ccc(S(=O)(=O)N2CCCCC2)cc1NS(=O)(=O)c1cc(Cl)ccc1Cl	-5.5	6.4	36.2*	15.3	9.7	6.5	38.7*	10.0*
COc1cc(/C=C2\N=C(c3ccccc3)OC2=O)ccc1OCc1c(C)no[n+]1[O-]	-22.9	-7.5	8.5	2.9	1.2	-0.7	.	.
COc1cccc(C(c2c(O)nc(SC)n(C)c2=O)c2c(O)nc(SC)n(C)c2=O)c1	-21.6	-16.1	2.5	-0.1	2.6	1.5	.	.
O=C(c1cc2sccc2n1Cc1ccc(F)cc1)N1CCN(c2nc3ccccc3s2)CC1	10.8	12.0	3.9	-2.9	-3.6	-7.8	.	.
O=C(Nc1cccc(F)c1)OC1CC2CC1[C@H]1CCCCN1[C@H]2Cc1ccccc1 (stereo partly drawn)	.	.	6.8	.	.	.	.	.
CCOC(=O)CC(=O)CSc1nc2c(sc(=S)n2-c2ccc(C)c(C)c2)c(=O)[nH]1	4.9	-6.8	70.4*	3.6	10.9	3.9	63.0*	23.4*
CCc1c(-c2ccc(F)cc2)ncn1CCc1ccccc1OC	.	.	1.8	.	.	.	.	.
COc1ccc(C2CCC3(CCC(=O)N3CCOC(=O)NCc3ccc(Cl)cc3)CC2)cc1 (stereo not drawn)	.	.	3.5	.	.	.	.	.
O=C(COC(=O)c1cc(-c2ccc(Cl)s2)nc2ccccc12)NCc1ccco1	18.2	-1.2	36.5*	-3.6	-10.8	-0.9	14.8	6.6*
O=C(CCC1CCCCC1)Nc1ccc(S(=O)(=O)Nc2nccs2)cc1	-1.4	4.7	52.8*	34.2*	22.8	7.6	43.1*	14.2*
Cc1ccc(-c2nn(-c3ccccc3)cc2C=C2SC(=S)N(CCS(=O)(=O)O)C2=O)cc1	.	.	86.7*	.	.	.	94.3*	77.5*
Cc1cc(NC(=O)CSc2[nH]c(=O)cc(C(F)(F)F)c2C#N)no1	-6.6	.	6.2	4.7	1.8	15.3	.	.
O=C(COC(=O)c1cc(S(=O)(=O)Nc2ccccc2Cl)ccc1O)Nc1nc2ccccc2s1	.	.	42.8*	-3.9	6.7	6.0	68.7*	31.2*
Cc1nc(Nc2nc(-c3ccccc3)cc(=O)[nH]2)nc2ccccc12	-12.4	1.3	36.7*	0.1	3.9	7.7	18.7	6.5*
COc1ccc(/C=N/NC(=O)c2[nH]c3ccc(C)cc3c2-c2ccccc2)c(C(=O)O)c1OC	-3.4	-3.6	38.5*	12.2	10.0	10.0	46.1*	14.8*
O=C(COC(=O)/C=C/c1cccc(Br)c1)NCCC1=CCCCC1	17.1	5.0	-3.9	-3.9	6.8	-2.5	.	.
CCOC(=O)c1c(NC(=O)c2ccccc2C(=O)O)sc2c1CCC2	-4.0	-2.1	46.7*	1.5	1.0	4.6	29.4	7.3*
COc1cc(/C=C2/C(=O)N(c3ccc(C)c(C)c3)N=C2C)cc([N+](=O)[O-])c1O	-15.1	7.9	37.1*	-0.4	2.2	10.9	45.8*	11.9*
COc1ccc(CN(C(=O)c2cc(=O)c3ccccc3o2)C2CCS(=O)(=O)C2)cc1 (stereo not drawn)	11.2	3.6	-3.0	-2.3	4.0	2.1	.	.
SMILES	ZTA DNA inh	EBNA-1 inh	rCAG binder	PAFAH1B2 inh	PAFAH2 inh	PAFAH1B3 inh	rCAG bind conf	DNA CAG counter	others
Cc1ccc(-c2cc(C(=O)Nc3ccc(S(=O)(=O)Nc4cc(C)on4)cc3)c3ccccc3n2)c(C)c1	13.5	13.4	79.3*	-1.4	-6.1	-3.4	81.9*	53.1*
O=C(CNS(=O)(=O)c1ccc(Br)cc1)N1CCN(Cc2ccccc2)CC1	-7.9	7.4	-6.8	13.7	0.5	4.6	.	.
C#CCOCCOCCOCCNc1nc(N2CCN(C(=O)CCCCCCCCCCNC(=O)Cn3cc(C[C@@H](C)O)nn3)CC2)nc(N2CCN(C(=O)CCCCCCCCCCNC(=O)[C@@H](CCSC)n3cc(CCO)nn3)CC2)n1	0.7	5.2	.	-7.3	-11.1	-15.0	.	.
COc1ccc(/C=C2\Oc3cc(OCC(=O)N4CCC[C@H]4C(=O)O)ccc3C2=O)c(OC)c1	9.5	-2.2	.	-2.6	-0.6	10.7	.	.
C=CCOc1c(OC)cc(/C=N/Nc2cccc(C(=O)O)c2)c(Br)c1Br	-3.4	-1.4	51.1*	3.5	24.0	5.1	70.0*	31.4*	DNA CAG DR=8.34*
CC1=CC2=NC(=O)/C(=C\c3cc(C)n(-c4ccccc4F)c3C)C(=N)N2O1	-10.8	-3.5	4.0	-0.5	7.5	3.5	.	.
CC(C)C[C@H]1CN(CCCC[C@@H]2CNC(=O)C(=O)N2CC2CCCCC2)C(=O)C(=O)N1CCc1ccccc1	.	.	-1.1	.	.	.	.	.
COc1ccc(S(=O)(=O)Nc2ccccc2C(=O)Nc2nc(-c3ccc(F)cc3)cs2)cc1OC	19.3	9.5	87.0*	15.6	17.3	4.5	89.3*	70.7*
Cc1ccc(S(=O)(=O)N2[C@@H](c3ccc(Cl)cc3)C(C(=O)O)=C[C@H]2C(C)(C)C)cc1	.	.	48.2*	51.1*	-2.3	2.7	41.7*	11.0*
Cc1ccc(Sc2ncccc2C(=O)NCc2cc([N+](=O)[O-])ccc2O)cc1C	.	.	35.3*	2.2	26.3	2.4	21.6	5.3*
Cc1ccc(C2(C)NC(=O)N(CC(=O)Nc3ccc(S(=O)(=O)Nc4nccs4)cc3)C2=O)cc1 (stereo not drawn)	15.8	7.9	51.2*	3.0	2.2	0.1	31.1	12.0*
COc1ccc(NS(=O)(=O)c2ccc(O)c(C(=O)OCC(=O)Nc3ccc4c(c3)OCCO4)c2)cc1	-11.1	-5.8	38.2*	10.4	10.3	2.5	28.4	10.9*
Cc1cccc(CN2CCN(C3CN(Cc4cn(Cc5ccc(C(F)(F)F)cc5)nn4)S(=O)(=O)C3)CC2)c1 (stereo not drawn)	.	.	-2.0	.	.	.	.	.
Nn1c(SCC(=O)NC2CCCCC2)nnc1-c1cc(-c2ccccc2)n[nH]1	.	.	0.5	.	.	.	.	.
COc1ccc(CNC(=O)COC(=O)c2n[nH]c3ccccc23)cc1	-1.6	-4.6	1.2	-1.0	9.5	1.6	.	.
